The other results are listed elsewhere or left out. Calls of active or inactive are those of the source. No stated cut-off is given here; in the data, active means inhibition above about 24%; inactive means the rest.

The subject of this test is Botulinum neurotoxin type A light chain protease [Clostridium botulinum A str. ATCC 3502]. Nature of the test: inhibition of botulinum toxin A LC protease – biochemical, flow cytometry, cherry pick 2, confirmation (AID 602325). The conditions noted are these: multiplex microsphere protease cleavage assay, at 10 µM, stronger effect = higher value. (Flow cytometry measures light scatter and fluorescence of single cells or particles in a stream.)

The term inhibition denotes the drop in the measured response relative to a control, in per cent. For `Cc1cc2cc(CNC(=O)c3ccc(S(=O)(=O)N4CCOCC4)cc3)ccc2[nH]1`, the inhibition was 3.8% (inactive).
As to `O=C(OCC(=O)c1c[nH]c2ccccc12)c1cccc(O)c1`, the inhibition is 1.5% (inactive).
For `Cc1cc2ccccc2n1CCNC(=O)COc1ccc2ccccc2c1`, the inhibition was 5.2% (inactive).
The value for `CC(=O)OCCN(CCCn1c(-c2ccncc2)nc2ccccc21)c1nc(-c2ccc(C)cc2)cs1` was 1.8% (inactive).
The value for `Cc1ccc(CNC(=O)c2cccc3c2C(=O)c2ccc(N4CCC(C)CC4)cc2S3(=O)=O)cc1` was 8.9% (inactive).
As for `O=C(CN1CCN(c2ccccc2O)CC1)NC(=O)NCc1ccccc1`, the figure is 1.6% (inactive); as for `CCOc1ncccc1C(=O)OCC(=O)c1c[nH]c2ccccc12`, 9.5% (inactive).
For the compound `COc1ccc(-c2cc3c(c4c2ccn4C)C2CCC3C2)cn1` (stereo not drawn), the inhibition is 25.2% (active).
